Rows were chosen to be rich in hits. Some 10% of all compounds tested hit in one or more screens of this group.
GLS inh – blocks human kidney-isoform glutaminase activity | hit rate 0.21% among 410,000 | GLS enzymatic activity, qHTS titration | Potency, µM (top dose mostly 45.5 µM), for the others: at the top dose activity change, negative = inhibition, actives largely listed as inhibitors | AID 624170; also: % is scaled to controls: 0 for no effect and ±100 for the full control effect
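Coupled fluorescence readout: glutamate oxidase/HRP/Amplex Red detect glutamate formed by hKGA from L-glutamine (1 mM solution added). Buffer 45 mM KH2PO4 pH 8.2, 0.02% Tween-20; reads at t0 and 30 min RT.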
JMJD2A Tudor – blocks the human JMJD2A Tudor domain | AlphaScreen JMJD2A-Tudor / H3K4me3 peptide binding | O75164 | Potency, µM (titrated, usually from 114 µM), for the others: top-dose activity change, negative = inhibition, hits mostly inhibitors | AID 504339 | hit rate 4.4% among 390,000; also: % is scaled to controls: 0 for no effect and ±100 for the full control effect; nearly all actives have a fitted effect of over 50% in size
L3MBTL1 inh – L3MBTL1 (human) inhibition; AlphaScreen L3MBTL1–H3K9me1 peptide binding; Potency, µM (doses to about 57.1 µM), for the others: at the highest dose activity, negative = inhibition, most hits filed as inhibitors; hit rate 0.66% among 230,000; AID 485360; also: % is scaled to controls: 0 for no effect and ±100 for the full control effect; nearly all actives have a fitted effect of over 60% in size
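Displacement of a biotinylated histone H3(1-15) peptide monomethylated at Lys9 (75 nM) from L3MBTL1 (50 nM) was measured by AlphaScreen after a 30 min room-temperature compound incubation; cefsulodin titration served as intraplate control.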
BAZ2B inh – inhibitors of human BAZ2B bromodomain; Potency, µM (top dose mostly 114 µM), without a hit: at the top dose activity change, negative = inhibition, most hits filed as inhibitors; AID 504333; Q9UIF8; AlphaScreen BAZ2B-H3K14Ac peptide displacement; hit rate 4.4% among 360,000; also: % is scaled to controls: 0 for no effect and ±100 for the full control effect; nearly all actives have a fitted effect of over 60% in size
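BAZ2B (50 nM) with biotin-H3(5-23)K14Ac peptide (50 nM) in PBS pH 7.4, 0.01% Tween-20, preformed 30 min, then compound 30 min at room temperature; top concentration 110uM. AlphaScreen streptavidin donor/nickel chelate acceptor beads (10 ug/mL final), 20 min dark, signal read.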
G9a block – inhibitors of human histone lysine methyltransferase G9a | Q96KQ7 | G9a H3K9 monomethylation, AlphaScreen, 2 h | hit rate 8.8% among 350,000 | Potency, µM (highest dose often 102 µM), for inactives: at the highest dose activity, negative = inhibition, actives largely listed as inhibitors | AID 504332; also: % is scaled to controls: 0 for no effect and ±100 for the full control effect; nearly all actives have a fitted effect of over 75% in size
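AlphaScreen read-out: biotin-H3K9 peptide (500 nM) methylation by 20 nM enzyme with 20 uM SAM, 2 h at room temperature after 15 min compound preincubation; anti-monomethyl H3K9 antibody plus donor/acceptor beads, 10 min dark.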
HP1b binding inh – HP1-beta chromodomain-methylated histone interaction inhibition | P83916 | hit rate 0.56% among 390,000 | Potency, µM (titrated, usually from 114 µM), for the others: top-dose activity change, negative = inhibition, usual class: inhibitors | AlphaScreen HP1-beta / biotin-H3K9me3 peptide binding; also: nearly all actives have a fitted effect of over 70% in size
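Compound inhibition of the preformed complex between 50 nM HP1-beta and 50 nM biotinylated H3K9me3 peptide was read by AlphaScreen. Buffer was PBS pH 7.4 with 0.01% Tween-20. Incubations ran 30 min at room temperature, with 10 ug/mL donor/acceptor beads.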
Active calls of the source: *; ? = inconclusive; nt = not tested or not shown; ! = not confirmed by another sample; [ ] = another dose, or the depositor's remark. Calls follow the shape of the dose curve; as a rule, active = well fitted curve in the direction sought with a large enough effect; inconclusive = small, poorly fitted or top-dose-only effect, or another doubt; inactive = no such curve, though single readings can be large; an effect the other way counts as inactive or inconclusive. Potency is read from the fitted curve at half-maximal effect.

SMILES	GLS inh	JMJD2A Tudor	L3MBTL1 inh	BAZ2B inh	G9a block	HP1b binding inh
CCn1c(COc2ccc(Cl)cc2)nnc1SCc1ccc(C#N)cc1	-8.0%	-24.0%[11.4 µM]	5.7%	-1.2%	39.8µM*	61.7%
Cc1ccc2c(c1)c(=O)c1ccccc1n2CCCC(=O)Nc1c(F)cccc1F	-1.4%	-15.0%	nt	1.5%	7.6%[59 µM]	23.9%
CNc1ncnc2ccc(-c3c(C)noc3C)cc12	nt	nt	-4.9%	?	2.0%[12.7 µM]	nt
COc1ccc(CCn2c3c(c(=O)[nH]c2=S)CN(c2ccccc2)CN3)cc1OC	nt	-19.0%	nt	nt	nt	2.4%
COc1ccc(OC)c(-n2c(C)ccc2-c2ccc(S(C)(=O)=O)cc2)c1	1.3%	?	nt	44.7µM*	?	-10.8%
COc1cc2ccccc2cc1C(=O)NC(=S)Nc1cccc(C(=O)O)c1	10.9%	-27.8%	-21.8%	79.4µM*	?	-9.2%
CC(=O)Nc1sc2c(c1C#N)CCC2	3.5%	-4.8%	2.6%	-11.4%	-26.2%	33.3%
Cn1c(Sc2ccc(C(=O)O)cc2[N+](=O)[O-])nnc1-c1ccccc1	-10.3%	28.2µM*	13.2%	-12.7%	0.8%[59 µM]	-2.0%
CCSC1=C(C#N)C(c2ccccc2C)CC(=O)N1 (stereo not given)	1.3%	-5.1%	nt	1.0%	?	41.6%
Cc1cccc(C(C)C)c1NC(=O)C1CCCN1S(=O)(=O)c1cccc2nsnc12 (stereo not given)	-2.1%	-16.2%	nt	-13.1%	-28.2%[59 µM]	25.8%
N#Cc1ccccc1NC(=O)C(=O)NCCc1csc(-c2ccc(C(F)(F)F)cc2)n1	3.0%	2.9%	nt	2.3%	4.0%[59 µM]	29.7%[57 µM]
O=C1c2ccccc2NC(c2ccccc2O)N1O (stereo not given)	24.8%	-16.4%	nt	-37.6%	22.8%	24.9%
S=c1[nH]nc(-c2ccc(Cl)cc2Cl)n1-c1ccc(Cl)cc1	?	-25.3%	7.5%	?	nt	16.1%
CN(CC(=O)Nc1cccc(F)c1)C(=O)/C=C/c1cn(Cc2ccccc2)nc1-c1cccnc1	-7.3%	-26.7%	-7.4%	-9.5%	50.1µM*	17.7%
Cc1oc2ccc(O)c(CN3CCCC3)c2c1C(=O)Nc1ccc(C(C)C)cc1	47.6%	-23.6%	nt	?	1.0%[59 µM]	18.9%
C/C(=N\NC(=O)CN(c1ccccc1Br)S(C)(=O)=O)c1cccs1	5.2%	22.4µM*	5.8%	-2.8%	nt	-5.4%
CCN(CC)c1ccc(/C=N/Nc2ccc(C)cc2)c(O)c1	2.3%	-1.4%	?	44.7µM*	1.78µM*	20.5%
COc1ccc(NC(=O)c2ccc(NC(=O)CSc3nccc(=O)[nH]3)cc2)cc1	-2.9%	?	nt	56.2µM*	?	-13.8%
O=C(O)CC(Sc1n[nH]c(=S)s1)C(=O)O (stereo not given)	-9.5%	44.7µM*	-87.2%	79.4µM*	nt	-17.0%
O=C(O)C1CC(=O)N(c2ccc3c(c2)OCCO3)C1 (stereo not given)	-26.1%	3.16µM*	nt	?	-26.4%[59 µM]	?
COc1cc(OC)cc(C(=O)n2cnnc2N)c1	-3.2%	-5.6%	nt	-32.0%	44.7µM*	34.6%
Cc1[nH]c2ccccc2c1C(=O)C(=O)NC1CC(=O)N(c2ccc(F)cc2)C1 (stereo not given)	1.9%	-11.7%	-5.2%	-37.6%	50.1µM*	15.6%
Cc1ccc(NC(=O)C2CC(=O)N(c3ccc4c(c3)OCCO4)C2)nc1 (stereo not given)	3.4%	-10.3%	-11.2%	-38.5%	-37.8%	11.1%
O=C(Nc1ccc(C(=O)N2CCOCC2)cc1)c1ccccc1	0.0%	-1.4%	nt	nt	nt	61.9%
O=C(Oc1cccccc1=O)c1ccccc1	20.5%	-29.4%	6.6%	?	25.1µM*	10.9%
COc1ccc(C)cc1NC(=O)C1COc2ccccc2C1 (stereo not given)	-10.2%	8.91µM*	nt	4.8%	-5.4%[59 µM]	24.8%[57 µM]
O=C(Cc1ccc(F)cc1)OCC(=O)c1cc2ccccc2o1	13.6%	39.7%	9.1%	45.3%	?	74.0%
CC(=O)Nc1ccc(S(=O)(=O)Nc2cc([N+](=O)[O-])ccc2C)cc1	0.0%	10µM*	-3.2%	-18.3%	?	?
COCCNC(=O)c1ccc(C)c(S(=O)(=O)Nc2ccc(C)cc2)c1	-6.7%	-4.0%	nt	7.8%	79.4µM*	23.9%
COc1ccc(Cl)cc1NC(=O)c1cc(C)nc2c1c(C)nn2-c1ccccc1	-10.4%	-12.0%	nt	17.5%[57.1 µM]	2.1%[59 µM]	38.5%

Compound activity as filed in PubChem BioAssay.
